# Assay results: the supplement of paper PMC12819154, “High-throughput peptide-centric local stability assay extends protein–ligand identification to membrane proteins, tissues and bacteria” (Nature Structural & Molecular Biology, 2025)
# Compound: CN[C@@H]1C[C@H]2O[C@@](C)([C@@H]1OC)n1c3ccccc3c3c4c(c5c6ccccc6n2c5c31)C(=O)NC4 [staurosporine]
# Assay: log2 fold change of tryptic peptide abundance, ligand vs vehicle (limited proteolysis) (log2 ratio); higher = more trypsin-susceptible (destabilized)
# Details: ligand concentration: 20 uM; sample: K562 cleared lysate; digestion: 4 min, 22 C (HT-PELSA RT4min, Orbitrap Astral)
# Chain of UniProt Q13470 (Q13470 whole entry): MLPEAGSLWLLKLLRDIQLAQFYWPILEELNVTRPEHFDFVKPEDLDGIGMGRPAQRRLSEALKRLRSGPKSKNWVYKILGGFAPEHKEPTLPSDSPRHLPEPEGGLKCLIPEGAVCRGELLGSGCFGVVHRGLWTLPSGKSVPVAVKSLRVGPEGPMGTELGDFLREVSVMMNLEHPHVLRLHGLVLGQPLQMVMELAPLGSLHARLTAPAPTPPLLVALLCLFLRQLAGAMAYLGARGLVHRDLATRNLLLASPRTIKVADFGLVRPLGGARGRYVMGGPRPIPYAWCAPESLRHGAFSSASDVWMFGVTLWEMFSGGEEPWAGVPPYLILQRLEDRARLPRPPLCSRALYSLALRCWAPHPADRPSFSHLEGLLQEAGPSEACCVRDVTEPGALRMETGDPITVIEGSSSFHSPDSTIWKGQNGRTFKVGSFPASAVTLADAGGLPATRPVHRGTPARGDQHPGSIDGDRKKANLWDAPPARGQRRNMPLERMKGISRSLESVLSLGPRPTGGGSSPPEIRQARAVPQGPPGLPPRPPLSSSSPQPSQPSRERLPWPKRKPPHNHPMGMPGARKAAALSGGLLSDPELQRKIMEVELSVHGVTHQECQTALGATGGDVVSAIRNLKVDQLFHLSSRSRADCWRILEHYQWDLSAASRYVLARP
# Chain of UniProt Q14680 (Q14680 whole entry, looked up): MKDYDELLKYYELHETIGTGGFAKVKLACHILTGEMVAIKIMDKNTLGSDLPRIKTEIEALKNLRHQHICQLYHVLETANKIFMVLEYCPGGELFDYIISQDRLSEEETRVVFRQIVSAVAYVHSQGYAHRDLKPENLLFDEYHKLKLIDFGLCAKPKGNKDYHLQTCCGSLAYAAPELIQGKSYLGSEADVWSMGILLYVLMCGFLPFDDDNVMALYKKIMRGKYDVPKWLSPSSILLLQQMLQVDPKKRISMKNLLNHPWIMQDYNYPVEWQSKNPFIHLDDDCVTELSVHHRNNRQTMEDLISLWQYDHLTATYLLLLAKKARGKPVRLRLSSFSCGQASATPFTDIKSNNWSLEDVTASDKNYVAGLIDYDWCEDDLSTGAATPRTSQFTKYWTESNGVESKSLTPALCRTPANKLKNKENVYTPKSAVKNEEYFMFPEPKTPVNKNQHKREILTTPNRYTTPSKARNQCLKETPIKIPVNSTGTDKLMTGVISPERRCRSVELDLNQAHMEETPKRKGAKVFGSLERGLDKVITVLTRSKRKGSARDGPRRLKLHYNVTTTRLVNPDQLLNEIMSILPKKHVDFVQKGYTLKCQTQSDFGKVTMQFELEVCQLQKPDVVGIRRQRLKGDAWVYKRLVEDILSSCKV
# Chain of UniProt Q5SW79 (Q5SW79 whole entry): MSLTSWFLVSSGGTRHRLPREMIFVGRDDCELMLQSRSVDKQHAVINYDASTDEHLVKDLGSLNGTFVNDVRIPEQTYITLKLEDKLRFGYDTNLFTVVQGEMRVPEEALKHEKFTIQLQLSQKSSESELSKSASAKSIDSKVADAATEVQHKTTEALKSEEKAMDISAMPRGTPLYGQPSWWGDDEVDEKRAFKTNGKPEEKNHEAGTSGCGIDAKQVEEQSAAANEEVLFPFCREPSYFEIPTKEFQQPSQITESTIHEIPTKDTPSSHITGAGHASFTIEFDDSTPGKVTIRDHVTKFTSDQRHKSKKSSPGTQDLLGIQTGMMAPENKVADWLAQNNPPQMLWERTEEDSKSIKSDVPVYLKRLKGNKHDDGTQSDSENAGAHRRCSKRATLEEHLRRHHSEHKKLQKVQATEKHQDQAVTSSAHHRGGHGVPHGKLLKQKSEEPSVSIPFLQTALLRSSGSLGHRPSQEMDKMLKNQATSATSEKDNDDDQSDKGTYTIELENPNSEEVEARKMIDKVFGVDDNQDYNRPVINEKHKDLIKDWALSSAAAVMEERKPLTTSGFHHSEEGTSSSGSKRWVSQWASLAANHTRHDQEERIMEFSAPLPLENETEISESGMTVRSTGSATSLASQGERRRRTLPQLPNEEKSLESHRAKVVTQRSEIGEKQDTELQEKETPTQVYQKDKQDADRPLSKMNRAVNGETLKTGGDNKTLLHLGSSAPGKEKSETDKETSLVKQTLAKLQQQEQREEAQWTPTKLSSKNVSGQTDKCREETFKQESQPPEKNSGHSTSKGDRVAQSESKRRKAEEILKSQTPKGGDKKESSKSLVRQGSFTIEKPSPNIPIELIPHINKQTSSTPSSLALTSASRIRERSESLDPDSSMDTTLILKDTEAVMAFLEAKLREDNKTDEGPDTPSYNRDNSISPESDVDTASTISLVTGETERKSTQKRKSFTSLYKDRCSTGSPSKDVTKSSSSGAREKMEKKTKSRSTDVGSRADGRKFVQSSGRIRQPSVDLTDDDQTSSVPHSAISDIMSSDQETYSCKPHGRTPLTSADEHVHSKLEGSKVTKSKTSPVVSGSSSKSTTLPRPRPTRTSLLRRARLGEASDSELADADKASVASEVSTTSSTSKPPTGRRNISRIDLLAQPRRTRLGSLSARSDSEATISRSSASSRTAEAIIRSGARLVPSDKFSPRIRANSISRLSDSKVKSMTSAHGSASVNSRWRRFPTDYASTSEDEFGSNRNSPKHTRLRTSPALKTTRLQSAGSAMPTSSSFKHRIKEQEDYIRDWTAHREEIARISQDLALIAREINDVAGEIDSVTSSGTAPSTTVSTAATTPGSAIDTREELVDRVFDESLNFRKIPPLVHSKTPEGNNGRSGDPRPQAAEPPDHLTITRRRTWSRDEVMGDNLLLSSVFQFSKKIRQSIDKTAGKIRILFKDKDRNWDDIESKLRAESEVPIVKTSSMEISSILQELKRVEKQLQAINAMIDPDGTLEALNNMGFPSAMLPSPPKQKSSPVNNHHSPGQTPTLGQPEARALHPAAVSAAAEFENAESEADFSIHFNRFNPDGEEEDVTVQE
# Chain of UniProt Q13546 (Q13546 whole entry): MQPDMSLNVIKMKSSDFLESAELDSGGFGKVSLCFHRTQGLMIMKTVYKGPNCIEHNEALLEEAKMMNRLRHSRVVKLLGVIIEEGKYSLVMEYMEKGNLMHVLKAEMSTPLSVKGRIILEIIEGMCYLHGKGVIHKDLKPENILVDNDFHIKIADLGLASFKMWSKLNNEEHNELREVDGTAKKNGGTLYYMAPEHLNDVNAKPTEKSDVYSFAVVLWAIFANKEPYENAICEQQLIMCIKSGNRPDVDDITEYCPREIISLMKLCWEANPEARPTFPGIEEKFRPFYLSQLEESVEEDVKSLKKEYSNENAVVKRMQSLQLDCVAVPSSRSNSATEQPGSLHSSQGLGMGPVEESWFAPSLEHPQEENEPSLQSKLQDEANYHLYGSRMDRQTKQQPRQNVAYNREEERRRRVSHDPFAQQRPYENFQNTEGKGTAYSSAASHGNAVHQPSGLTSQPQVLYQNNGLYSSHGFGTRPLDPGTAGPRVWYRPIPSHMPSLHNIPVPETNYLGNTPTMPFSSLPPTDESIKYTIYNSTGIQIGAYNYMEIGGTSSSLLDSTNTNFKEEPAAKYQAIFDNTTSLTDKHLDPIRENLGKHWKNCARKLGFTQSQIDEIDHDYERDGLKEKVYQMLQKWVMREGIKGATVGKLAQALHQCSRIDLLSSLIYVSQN
# Chain of UniProt Q0VDG4 (Q0VDG4 whole entry): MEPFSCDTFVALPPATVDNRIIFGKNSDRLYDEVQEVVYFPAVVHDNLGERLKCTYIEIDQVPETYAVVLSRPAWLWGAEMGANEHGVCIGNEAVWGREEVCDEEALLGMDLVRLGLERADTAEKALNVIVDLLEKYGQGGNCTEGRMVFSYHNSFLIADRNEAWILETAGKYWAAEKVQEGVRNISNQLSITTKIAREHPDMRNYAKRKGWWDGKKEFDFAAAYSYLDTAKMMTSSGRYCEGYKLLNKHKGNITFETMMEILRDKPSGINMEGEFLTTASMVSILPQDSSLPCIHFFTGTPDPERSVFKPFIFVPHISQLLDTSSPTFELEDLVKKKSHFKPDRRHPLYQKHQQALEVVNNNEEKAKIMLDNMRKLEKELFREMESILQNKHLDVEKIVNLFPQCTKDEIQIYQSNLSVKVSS
# Chain of UniProt P04049 (P04049 whole entry): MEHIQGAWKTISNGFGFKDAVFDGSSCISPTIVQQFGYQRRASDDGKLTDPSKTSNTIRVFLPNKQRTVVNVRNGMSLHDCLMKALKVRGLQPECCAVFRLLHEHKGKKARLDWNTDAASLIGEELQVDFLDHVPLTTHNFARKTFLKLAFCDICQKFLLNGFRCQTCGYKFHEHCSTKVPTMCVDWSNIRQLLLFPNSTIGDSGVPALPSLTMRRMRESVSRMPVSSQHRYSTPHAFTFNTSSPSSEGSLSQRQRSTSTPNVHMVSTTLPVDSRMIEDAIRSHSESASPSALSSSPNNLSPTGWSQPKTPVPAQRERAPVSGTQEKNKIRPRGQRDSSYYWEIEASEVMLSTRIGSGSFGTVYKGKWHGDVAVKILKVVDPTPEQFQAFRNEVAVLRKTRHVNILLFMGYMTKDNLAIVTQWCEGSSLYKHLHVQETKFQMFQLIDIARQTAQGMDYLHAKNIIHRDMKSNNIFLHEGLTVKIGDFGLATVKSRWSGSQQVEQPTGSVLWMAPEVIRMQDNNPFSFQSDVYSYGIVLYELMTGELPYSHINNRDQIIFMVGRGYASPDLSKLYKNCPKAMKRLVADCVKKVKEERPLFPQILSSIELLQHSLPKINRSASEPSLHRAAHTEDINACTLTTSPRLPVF
# Chain of UniProt P09417 (P09417 whole entry): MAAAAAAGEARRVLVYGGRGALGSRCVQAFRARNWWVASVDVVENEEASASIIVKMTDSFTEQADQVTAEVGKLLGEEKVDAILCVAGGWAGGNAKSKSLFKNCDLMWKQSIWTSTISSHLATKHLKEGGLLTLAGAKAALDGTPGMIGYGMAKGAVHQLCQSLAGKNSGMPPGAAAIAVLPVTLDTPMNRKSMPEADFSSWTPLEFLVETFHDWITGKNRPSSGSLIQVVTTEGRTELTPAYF
# Chain of UniProt P69891 (P69891 whole entry): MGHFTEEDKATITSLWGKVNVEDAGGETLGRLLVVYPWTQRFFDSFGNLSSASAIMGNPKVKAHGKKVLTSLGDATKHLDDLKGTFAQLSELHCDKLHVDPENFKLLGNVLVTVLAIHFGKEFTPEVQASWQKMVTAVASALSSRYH
row,Target,log2 fold change
1,"HBG1 (peptide sequence: VLTSLGDAIK, peptide start residue: 68) (UniProt P69891)",0.204
2,"LIMK2 (peptide sequence: TLDFGLNVK, peptide start residue: 553) (UniProt P53671)",-1.38
3,"UniProt Q99759 (peptide sequence: SPSAPINWR, peptide start residue: 355)",-2.28
4,"NQO1 (peptide sequence: SIPTDNQIK, peptide start residue: 263) (UniProt P15559)",0.728
5,"MED12 (peptide sequence: NVSFNPAK, peptide start residue: 61) (UniProt Q93074)",0.555
6,"UniProt Q15208 (peptide sequence: VMEEEGLKDEEKR, peptide start residue: 51)",0.382
7,"PRKAR1A (peptide sequence: ILMGSTLR, peptide start residue: 234) (UniProt P10644)",0.333
8,"UniProt Q02750 (peptide sequence: SYMSPER, peptide start residue: 228)",3.08
9,"TAGLN2 (peptide sequence: TLMNLGGLAVAR, peptide start residue: 128) (UniProt P37802)",0.271
10,"PRKACB (peptide sequence: QIEHTLNEK, peptide start residue: 85) (UniProt P22694)",1.81
11,"UniProt P61962 (peptide sequence: LMWIPDTK, peptide start residue: 74)",0.374
12,"UniProt Q6A1A2 (peptide sequence: AHPFFESVTWENLHQQTPPK, peptide start residue: 338)",-1.74
13,"RPS6KA4 (peptide sequence: VLGTGAYGK, peptide start residue: 54) (UniProt O75676)",-0.533
14,"QDPR (peptide sequence: EGGLLTLAGAK, peptide start residue: 128) (UniProt P09417)",0.635
15,"SNRK (peptide sequence: IAGLYDLDKTLGR, peptide start residue: 12) (UniProt Q9NRH2)",-2.34
16,"PIP5K1C (peptide sequence: DCLVLESFK, peptide start residue: 305) (UniProt O60331)",-0.54
17,"TNK1 (peptide sequence: VADFGLVRPLGGAR, peptide start residue: 261) (UniProt Q13470)",-3.64
18,"PRKAR1B (peptide sequence: NVLFAHLDDNER, peptide start residue: 135) (UniProt P31321)",1.02
19,"RIPK1 (peptide sequence: IADLGLASFK, peptide start residue: 154) (UniProt Q13546)",-0.814

row,Target,log2 fold change
1,"THRAP3 (peptide sequence: SYSPAHNR, peptide start residue: 53) (UniProt Q9Y2W1)",2.27
2,"UniProt P78527 (peptide sequence: GYGLFAGPCK, peptide start residue: 365)",0.189
3,"MELK (peptide sequence: DLKPENLLFDEYHK, peptide start residue: 132) (UniProt Q14680)",-1.98
4,"CEP170 (peptide sequence: SDSEATISR, peptide start residue: 1165) (UniProt Q5SW79)",0.41
5,"OSBPL9 (peptide sequence: VVLPTFILER, peptide start residue: 391) (UniProt Q96SU4)",0.326
6,"GSTP1 (peptide sequence: MPPYTVVYFPVRGR, peptide start residue: 1) (UniProt P09211)",0.55
7,"UniProt Q14004 (peptide sequence: EGFPITAIR, peptide start residue: 765)",-1.01
8,"UniProt O75494 (peptide sequence: SFDYNYR, peptide start residue: 133)",0.608
9,"DHX16 (peptide sequence: QQTEKPESEDEWER, peptide start residue: 153) (UniProt O60231)",2.31
10,"RAF1 (peptide sequence: IGDFGLATVK, peptide start residue: 445) (UniProt P04049)",0.416
11,"MARS (peptide sequence: SCPVVQSSQHLFLDLPK, peptide start residue: 440) (UniProt P56192)",0.233
12,"UniProt Q02040 (peptide sequence: STMDFIR, peptide start residue: 72)",0.414
13,"PRDX1 (peptide sequence: KQGGLGPMNIPLVSDPKR, peptide start residue: 93) (UniProt Q06830)",0.253
14,"CDK5 (peptide sequence: DLKPQNLLINR, peptide start residue: 126) (UniProt Q00535)",-3.41
15,"UniProt P51812 (peptide sequence: DILVEVNHPFIVK, peptide start residue: 120)",-0.86
16,"UniProt Q13188 (peptide sequence: AIFMIPTNPPPTFR, peptide start residue: 232)",-3.02
17,"SCRN3 (peptide sequence: IMLDNMR, peptide start residue: 369) (UniProt Q0VDG4)",0.327
18,"UniProt P62269 (peptide sequence: KADIDLTKR, peptide start residue: 47)",0.394
